The structures appear in SMILES notation. In all, about 69,000 compounds went through this assay and about 8,600 (12%) showed an effect of 50% or more. The sample as a whole holds a higher share of strong results than the screen did.

The test concerns Plasmodium berghei. As to the kind of experiment: Screen against P. berghei liver stage (PbLuc), transformed with Luciferase, at 10uM. The note with it: tested at 10 uM. It is filed as functional, HepG2.
As to `CN(Cc1nnc(C2CC2)n1C)C1CCN(CCc2cccs2)C1` (stereo unspecified), the INHIBITION came out at -39.9%.
For `CC1CCCCN1C(=O)c1nc2c(n1C(C)C)CCN(C(=O)C1CC1)C2` (stereo unspecified), the INHIBITION came to -0.554%.
In the case of `COCC(=O)Nc1nccn1Cc1ccc(Br)cc1` it was 84.2%; in that of `Cc1cnc2c(C(=O)N3CCCC(OCc4ccccn4)C3)cnn2c1` (stereo unspecified), 37.9%; in that of `CCc1ncc2c(n1)CN(CC(=O)Nc1cc(C)no1)CC2`, -25.8%.
Regarding `Cc1noc(CN2Cc3ccccc3CC2c2nnc(C)o2)n1` (stereo unspecified), the INHIBITION was determined as 20.2%.
With `CCNc1nc(-c2cccnc2)c(-c2ccnc(NS(C)(=O)=O)n2)s1` the figure was 47.1%; with `CCOCC1CCN(C(=O)C(c2cccc(F)c2)N(C)C)CC1` (stereo unspecified), 17.5%.
`O=C(Nc1cnn(C2CCOCC2)c1)c1ccc2c(c1)OCO2`: the INHIBITION turned out to be -38.6%.
For the molecule `COc1ccc(CNCc2cc(Br)c3c(c2)OCO3)cc1`, the INHIBITION is reported as 74.7%.
With `COc1cc(NC(=O)N(C)CC2CC2)ncn1` the figure was 1.84%.
For `CCCc1noc2ncc(C(=O)N3CCCC3c3cnn(C)c3)cc12` (stereo unspecified), the INHIBITION is given as -29.1%.
With `COc1coc(CN2CCCC3(CCC(=O)N(CC4CC4)C3)C2)cc1=O` (stereo unspecified) the figure was 33.2%; with `CNC(=O)CN1CCOCC2(CCCN(CCc3ccccc3)C2)C1` (stereo unspecified), 43.2%; with `COc1c(CNC2CCc3cc(F)ccc32)c(C)nn1C` (stereo unspecified), 35.8%.
With `Cc1cccc(S(=O)(=O)N2CC[C@H]3CO[C@H](CN(C)C)[C@H]3C2)c1` the figure was -1.55%; with `CN1CCC(NC(=O)c2cc(Br)cc(Cl)c2O)C1=O` (stereo unspecified), 20%; with `Cc1cc(OC(F)F)c(C(=O)N2CCC(CN(C)C)CC2)s1`, -9.44%.
With `CCCn1cc(S(=O)(=O)N[C@H]2CN(CC(N)=O)C[C@@H]2C2CC2)cn1` the figure was 37.7%.
In the case of `CCc1noc(C(C)N2CCN(c3ccc(C#N)cn3)CC2)n1` (stereo unspecified), the INHIBITION is on record as -25.3%.
For the molecule `CC(C)COc1cncc(NCCc2nnc3ccccn23)n1`, the INHIBITION is on record as 55.4%.
In the case of `CCC(=O)N1CCCc2c(cnn2C)C1` it was -5.452%.
As for `Cc1ccc(CN2CC[C@H](c3nnc(-c4ccco4)o3)C2)cc1`, the INHIBITION was determined as -33%.
On to `O=C(c1ccc(Cl)cc1)N1CCn2c(nn(-c3ccc(Cl)cc3)c2=O)C1`, for which the INHIBITION worked out at 35%.
For `Cn1ccnc1CN1CCCC1Cn1cccn1` (stereo unspecified), the INHIBITION is on record as -14%.
With `Cn1cc(C(=O)N2CCCC(Cc3cncc4ccccc34)C2)cn1` (stereo unspecified) the figure was 3.91%; with `Cc1ccnc(C2CCN(c3ccnc(C)n3)C2)n1` (stereo unspecified), 10.9%.
In the case of `CCc1nnc(C(C)N2CCC(NC(=O)C3CCCCC3)CC2)o1` (stereo unspecified) it was 11.3%; in that of `Cc1cnc(C(=O)N2CCC3(CC2)CN(c2ccccn2)CCO3)cn1`, 56.7%; in that of `CC(C)=CCN1CCN(C(=O)C2CCS(=O)(=O)C2)CC1` (stereo unspecified), 8.4%.
In the case of `CCNS(=O)(=O)c1cccc(CSC)c1` it was 19.4%; in that of `COCCN1CCC(N(Cc2noc(C3CC3)n2)C(C)=O)C1` (stereo unspecified), 23.4%.
With `Cc1nc(C2CCCN(C(=O)c3cccc4c3OCCO4)C2)no1` (stereo unspecified), the INHIBITION was 15.3%.
In the case of `CCOC(C)C(=O)NCc1ccc(N(C)C)cc1` (stereo unspecified) it was -25.9%; in that of `C=C(C)COc1cccc(C(=O)NCCCc2nnn[nH]2)c1`, 9.41%; in that of `CCS(=O)(=O)N1CCCn2cnc(COc3cccnc3)c2C1`, 14.6%.
In the case of `CCOc1ncccc1NC(=O)N1CCC(n2cncn2)CC1` it was -2.98%; in that of `O=S(=O)(c1ccccc1)N1CCC2(CCCN2Cc2cccc(Cl)c2)C1` (stereo unspecified), 61.8%.
Take `CN(C)C(=O)[C@H]1CC[C@@H]2[C@@H](CCN2C(=O)N(C)C)O1`: the INHIBITION came out at 14.2%.
With `CCc1ncc2c(n1)CN(c1cc(NCCO)nc(N)n1)C2` the figure was -63.2%; with `Cc1ccc(CCN2CCCC23Cc2ccccc2CNC3=O)cc1` (stereo unspecified), 54.9%; with `Cc1ccccc1C(=O)NCc1ccnc(N(C)C)c1`, 24%.
In the case of `CC(C)c1nn(C)cc1CNCc1ccnc(N(C)C)c1`, the INHIBITION is listed as 23.7%.
With `O=C(Cc1csc(-c2ccco2)n1)N1CCN(c2ccccc2O)CC1` the figure was -44.3%; with `Nc1cc(-c2cc(C(=O)O)ccc2Cl)c2cc[nH]c2n1`, 15.2%; with `CC(=O)N1CCC(c2cncc(Oc3ccccc3)n2)CC1`, 41.5%.
In the case of `Cn1cc(CN2Cc3cn(C)nc3C(COCC3CC3)C2)cn1` (stereo unspecified) it was 34.6%; in that of `COc1ncc(C(=O)NCc2ccccc2)cn1`, 64.2%.
In the case of `COCCN1CCCn2c(nc(Cn3cncn3)cc2=O)C1` it was 13.6%; in that of `CC(C)c1noc(C(C)N2CCN(Cc3noc(C(C)(C)C)n3)CC2)n1` (stereo unspecified), -35.7%; in that of `CC(C)c1nnc(CN2CCCc3ccc(S(N)(=O)=O)cc32)o1`, -7.93%.
Turning to `OC1(CN(Cc2cccnc2)C2CCCCC2)CNCCOC1` (stereo unspecified), the INHIBITION came out at 41.8%.
For the molecule `COc1ccccc1CN1CCC(c2nccc(C)n2)C1` (stereo unspecified), the INHIBITION is 38.3%.
For the molecule `Cc1cc(C)n(CC2CCCN2C(=O)c2cccc3c2OCCO3)n1` (stereo unspecified), the INHIBITION was 10.85%.
In the case of `COc1ncccc1CN1CC[C@]2(C[C@@H](OCc3ccccn3)CO2)C1` it was -3.52%; in that of `CCN(CC)S(=O)(=O)N(C)Cc1ccncc1`, 69.7%; in that of `CCc1nc(CNc2cc(Cl)ccc2OCC2CCCO2)no1` (stereo unspecified), 93.1%.
With `CN(CCc1cccs1)CCc1nccs1` the figure was 5.11%.
On to `CCc1nc(CN2CCOC(Cn3cncn3)C2)no1` (stereo unspecified), for which the INHIBITION is listed as -7.31%.
In the case of `O=C(c1ccccn1)N1CCC2(CC1)COC(COc1cccnc1)C2` (stereo unspecified) it was 5.67%.
In the case of `O=C(c1ccccc1)N1C[C@@H]2CCCO[C@@H]2[C@H](N2CCCC2)C1` it was 52.6%.
As to `CC1=N[C@@]2(CC[C@@H]3CN(Cc4ccccc4C)C[C@@H]32)C(=O)N1CC1CC1`, the INHIBITION was determined as 28.4%.
In the case of `CC(C(=O)Nc1ccon1)n1ccc(C(F)(F)F)n1` (stereo unspecified) it was 15.1%; in that of `CN(C)CCN1CCC2(CCN(C(=O)c3cccc(F)c3)CC2)C1=O`, 0.112%.
In the case of `COCCNC(=O)Nc1cccc2c1CCN(S(C)(=O)=O)C2` it was 65.4%.
With `Cc1nc(C)n(CC2CN(Cc3ccccc3C#N)CCO2)n1` (stereo unspecified) the figure was 5.9%.
On to `CN1C(=O)CC(c2ccccc2)C12CCN(CCO)CC2` (stereo unspecified), for which the INHIBITION was -63.9%.
With `Cc1ccc(CN(C)C(=O)c2cc(Cn3ccnc3C(C)C)[nH]n2)o1` the figure was 42.3%; with `Oc1cccc(CN2C[C@@H]3CC[C@H]2CN(Cc2ccc(F)cc2)C3)c1`, 39.5%.
Turning to `CNC(=O)C1Cn2ccnc2C2(CCN(Cc3cccnc3)CC2)O1` (stereo unspecified), the INHIBITION is listed as 43.2%.
With `CC(=O)NC1CCCN(Cc2ccc(OCc3ccccn3)cc2)C1` (stereo unspecified) the figure was 41.8%.
With `O=C(c1ccncc1F)N1Cc2nc(CN3CCCCC3)oc2C1` the figure was 51.2%.
In the case of `Cc1ccc(N(Cc2ccco2)C(=O)Cc2cc(=O)n(C)[nH]2)cc1` it was 39.5%; in that of `O=C(CNC1CCc2ncnn2C1)N(Cc1cccs1)C1CC1` (stereo unspecified), 27.7%; in that of `CCN1CCN(C)C2(CCN(Cc3ccc(C)o3)CC2)C1=O`, -93.5%.
`Cc1cnc(N2CCCOC(CN3CCCCC3)C2)nc1` (stereo unspecified): the INHIBITION worked out at 34.1%.
With `CN(Cc1n[nH]c2c1CCC2)C(=O)CCc1cc2n(n1)CCCNC2` the figure was 0.72%.
Turning to `c1cnc(N2CCCC(c3csc(Nc4cnccn4)n3)C2)nc1` (stereo unspecified), the INHIBITION stood at 61.3%.
With `CCc1nc(CN(C(C)=O)C2CCN(CCc3ccccn3)C2)no1` (stereo unspecified) the figure was 29.7%; with `CSCC[C@H](NC(=O)N1CCC(Cc2ccccc2)CC1)C(=O)O`, 20%; with `CCc1ccc(NC(=O)C2OC(c3cccs3)=NN2C(C)=O)cc1` (stereo unspecified), 52.1%.
With `COc1ccc(N2CCN(C(=O)COc3nccc(C)n3)CC2)cc1` the figure was 36.8%; with `Cc1ccc(CN(Cc2ncc[nH]2)C2CC(C)(C)NC(C)(C)C2)o1`, 91.6%; with `O=C1CC(c2cccnc2)c2c(sc3c2CCCC3)N1` (stereo unspecified), 26.9%.
In the case of `O=C(Nc1cc[nH]n1)c1ccc(COCC(F)(F)F)cc1` it was -17.8%.
As to `CC(C)(C)C(=O)N1C[C@H](c2ccsc2)[C@H]2CN(C3CCCCC3)CC[C@H]21`, the INHIBITION amounted to 50.8%.
As to `CCOC(=O)CN(CC(F)(F)F)C(=O)c1nc(C)n2ccccc12`, the INHIBITION was determined as 22.3%.
With `OCCN1CCCC(c2nccnc2Oc2ccc(F)cc2)C1` (stereo unspecified) the figure was 20.8%.
In the case of `CN(C)Cc1nnn2c1CN(Cc1cccnc1)CCC2` it was -21.1%.
For `O=C(NCc1cccnc1N1CCCCC1)c1ccc2[nH]nnc2c1`, the INHIBITION was 17.5%.
In the case of `CC(C)Oc1cccc(C(=O)Nc2nncs2)c1` it was -16.8%; in that of `CCS(=O)(=O)N1CCc2nc(N3CCOCC3)nc(N(C)C)c2CC1`, 55.6%.
Turning to `O=C(c1cnoc1)N1CCC[C@]2(C[C@@H](Oc3ccccn3)CO2)C1`, the INHIBITION was -27.9%.
With `CO[C@@H]1CO[C@@]2(CCCN(S(=O)(=O)c3ccccc3)C2)C1`, the INHIBITION is recorded as 40.4%.
In the case of `O=C(c1cc(F)cc(F)c1)N1CCC2(CC1)CC2` it was 73.2%; in that of `CSCc1cc(F)ccc1CNC(=O)N1CCCC(CO)C1` (stereo unspecified), 78.3%; in that of `COc1ccc(C(=O)Nc2c(C)nc3cccc(C)n3c2=O)cc1`, 31.7%.
In the case of `COc1ccc(C(C)n2ccnc2-c2cc3n(n2)CCCNC3)cc1F` (stereo unspecified) it was -2.34%; in that of `CCc1ccc(C(=O)NC[C@H]2CCCN2C(=O)c2ccc(CC)o2)o1`, -3.68%; in that of `CSC(C)C(=O)NCCC(=O)N1CCN(c2ccccn2)CC1` (stereo unspecified), 39.2%.
With `CCS(=O)(=O)NC[C@]12COC[C@H]1CN(Cc1cc(C)on1)C2` the figure was 18.8%.
As to `Cn1cccc1C1CCCN1Cc1noc(C(C)(C)C)n1` (stereo unspecified), the INHIBITION was -40.5%.
In the case of `O=C(O)COCC(=O)NC1CC2(CCCCC2)Oc2ccccc21` (stereo unspecified), the INHIBITION is reported as 3.91%.
Turning to `Cc1ccnc(SCC(=O)Nc2csc3nc(=O)c(C)nn23)n1`, the INHIBITION is 72.8%.
As for `CCN1CCN(CCCNC(=O)c2cc3ccc(C)cc3nc2C)CC1`, the INHIBITION was 37.2%.
With `Cc1cc2nc(C(C)C)cc(N(C)CC3CCCN(CCO)C3)n2n1` (stereo unspecified) the figure was 58.5%.

For the origin of these results see ChEMBL document CHEMBL4513216, “Probing the Open Global Health Chemical Diversity Library for Multistage-Active Starting Points for Next-Generation Antimalarials” (ACS Infect Dis, 2020).
